Records with an inconclusive call do not appear. Values without a mark were called inactive. Activity calls are given as the source filed them. The call rests on the fitted dose curve.
molecular target: Acetylcholinesterase (Homo sapiens) (UniProt P22303); test: Acetylcholinesterase (AChE) small molecule antagonists: fluorescence cell-based qHTS assay (AID 1347398); conditions: SH-SY5Y cells; Potency: AChE activity; outcome: AChE activity; series mostly up to 115 µM; activity change, negative = inhibition: at the top concentration; further: nearly all actives have a fitted effect of over 50% in size
Sequence (P22303 whole entry, looked up): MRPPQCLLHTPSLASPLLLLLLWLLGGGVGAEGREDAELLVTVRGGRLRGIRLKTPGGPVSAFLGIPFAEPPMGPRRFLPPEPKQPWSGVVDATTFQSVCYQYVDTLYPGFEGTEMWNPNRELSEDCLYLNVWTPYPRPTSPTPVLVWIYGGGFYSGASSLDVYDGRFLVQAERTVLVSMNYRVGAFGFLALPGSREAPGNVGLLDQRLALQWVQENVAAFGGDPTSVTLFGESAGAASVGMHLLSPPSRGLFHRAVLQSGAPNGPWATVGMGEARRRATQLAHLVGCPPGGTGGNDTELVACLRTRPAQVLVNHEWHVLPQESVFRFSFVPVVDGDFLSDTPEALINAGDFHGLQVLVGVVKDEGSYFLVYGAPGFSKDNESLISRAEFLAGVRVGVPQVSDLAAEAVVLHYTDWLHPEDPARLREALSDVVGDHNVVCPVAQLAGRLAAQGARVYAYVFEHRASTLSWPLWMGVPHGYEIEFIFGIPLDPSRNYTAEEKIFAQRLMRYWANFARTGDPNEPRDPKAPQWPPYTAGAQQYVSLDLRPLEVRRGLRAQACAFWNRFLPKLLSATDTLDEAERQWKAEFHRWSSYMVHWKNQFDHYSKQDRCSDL
Source text: National Center for Advancing Translational Sciences [NCATS]
Division of Preclinical Innovation [DPI]
U.S. Environmental Protection Agency [EPA]
National Institutes of Environmental Health Sciences [NIEHS]
National Toxicology Program [NTP]
U.S. Food and Drug Administration [FDA]
Acetylcholinesterase (AChE) is the primary cholinesterase in the body that hydrolyzes a key neurotransmitter, acetylcholine. Inhibition of AChE activity can lead to neurotoxicity. Known inhibitors of AChE include organophosphorous pesticides (OP), chemical warfare agents, drugs, and various phytochemicals.
A homogenous cell-based assay using Amplitetrade mark Fluorimetric Acetylcholinesterase Assay Kit *Green Fluorescence* (AAT Bioquest, Sunnyvale, CA) was used to evaluate the chemicals in the Tox21 10K library that inhibit AChE activity. The assay uses Thiolite Green to quantify the thiocholine produced from the hydrolysis of acetylthiocholine by AChE from the SH-SY5Y cells. AChE can hydrolyze acetylthiocholine to create thiocholine. Thiolite Green is fluorescent when reacting with thiocholine. It has spectral properties similar to those of fluorescein. The fluorescence intensity of Thiolite Green is used to measure AChE activity. Its signal can be easily read by a fluorescence microplate reader at Ex/Em = 490/520 nm.
Tox21 Assay Protocol Summary:
For cell-based AChE assay, 2,000 SH-SY5Y cells in 4 uL/well were dispensed into black, clear-bottom 1536-well plates using a Multidrop Combi (Thermo Scientific) dispenser. The assay plates were incubated overnight at 37 C to allow cells to attach to the wells, followed by the transfer of 23 nL compound or DMSO (vehicle control) by a Pintool station (Wako Automation, CA). The plates were incubated for 30 min at 37 C and 5% CO2, followed by the addition of 4 uL of detection cocktail solution (ThioliteGreen, acetylthiocholine) into each well using Flying Reagent Dispenser (Beckman Coulter, CA) and then following 40 min incubation at room temperature. Fluorescent intensity (Ex/Em = 490/520 nm) was measured using an Envision plate reader (PerkinElmer, MA).
On the % scale 0 is the no-effect control and ±100 the full control effect.

| SMILES | activity change, negative = inhibition | outcome | Potency |
| --- | --- | --- | --- |
| CCC1(c2ccccc2)C(=O)N(COC)C(=O)N(COC)C1=O | 15.6% [at 53.7 µM] |  |  |
| N[C@@H](Cc1ccc(Oc2cc(I)c(O)c(I)c2)c(I)c1)C(=O)O | -1.4% [at 53.7 µM] |  |  |
| CCCCCCCC(=O)Cl | -1.19% |  |  |
| CC#Cc1cc(C)nc(Nc2ccccc2)n1 | -1.63% |  |  |
| CCN1CCCC1CNC(=O)C(O)(c1ccccc1)c1ccccc1 (stereo not given) | -7.03% [at 53.7 µM] |  |  |
| N[C@@H]1C[C@H]1c1ccccc1 |  | inactive |  |
| CCC(C)(C#N)N=NC(C)(C#N)CC (stereo not given) | 4.38% |  |  |
| CC(Cc1ccccc1)NCCn1cnc2c1c(=O)n(C)c(=O)n2C (stereo not given) | -13.9% |  |  |
| NCC1(CC(=O)O)CCCCC1 | 1.65% [at 53.7 µM] |  |  |
| O=P(O)(O)c1ccccc1 | 0.647% |  |  |
| C=C(Cl)CSC(=S)N(CC)CC | 2.33% |  |  |
| O=C(O)C(F)(F)C(F)(F)C(F)(F)C(F)(F)C(F)(F)C(F)(F)F | 3.64% |  |  |
| [O-][Br+2]([O-])O | 2.86% [at 53.7 µM] |  |  |
| CCCCCCCCSC(=O)Oc1cc(Cl)nnc1-c1ccccc1 | 2.91% |  |  |
| [P]#[In] | 1.76% |  |  |
| Cc1ccc2c(c1)C1CN(C)CCC1N2 (stereo not given) | -10.6% [at 23.8 µM] |  |  |
| CC(C)(O)C(Cl)(Cl)Cl | -10.3% [at 53.7 µM] |  |  |
| CCCCCCC1CCOC1=O (stereo not given) | 0.533% |  |  |
| CN(C)C1CCCCC1 | -0.466% |  |  |
| CC(C)N(Cc1ccccc1)C(=O)C(C)(C)C | -16.8% |  |  |

| SMILES | activity change, negative = inhibition | outcome | Potency |
| --- | --- | --- | --- |
| NC(=O)CS(=O)C(c1ccccc1)c1ccccc1 (stereo not given) | 1.25% [at 53.7 µM] |  |  |
| NC(=O)OCCCc1ccccc1 | -5.76% [at 53.7 µM] |  |  |
| CC(O)CCl (stereo not given) | 3.44% |  |  |
| C=CC1(C)OC(=O)N(c2cc(Cl)cc(Cl)c2)C1=O (stereo not given) |  |  | inactive |
| CC(C)NCC(O)c1ccc([N+](=O)[O-])cc1 (stereo not given) | 15.2% [at 53.7 µM] |  |  |
| COP(=O)(O)OC | 2.42% |  |  |
| BrCCc1ccccc1 | 1.38% |  |  |
| O=C(Cl)c1ccccc1 | 7.13% |  |  |
| CCC(CC)(CNC(=O)CCCO)c1cccc(OC)c1 | -0.546% [at 53.7 µM] |  |  |
| CCNc1nc(Cl)nc(NC(C)(C)C)n1 | -1.09% |  |  |
| S=C=S | 4.59% |  |  |
| O=[N+]([O-])CCO | 2.88% |  |  |
| COC(=O)[C@@H](N)CCCN/C(N)=N/[N+](=O)[O-] | 6.29% [at 53.7 µM] |  |  |
| O=c1[nH]c2ccccc2o1 | 0.669% |  |  |
| CN=CNc1ccc(C)cc1C | 5.27% |  |  |
| O=C(O)C(Cl)Br (stereo not given) | -1.02% |  |  |
| CCCOc1nn(C(=O)NS(=O)(=O)c2ccccc2C(=O)OC)c(=O)n1C | 0.0707% |  |  |
| C(COCC1CO1)OCC1CO1 (stereo not given) | 3.77% |  |  |
| CCOC1Oc2ccc(OS(C)(=O)=O)cc2C1(C)C (stereo not given) | 1.26% |  |  |
| O=C(CCl)NCO | 1.26% |  |  |
